Experimental findings from ChEMBL document CHEMBL4513216, “Probing the Open Global Health Chemical Diversity Library for Multistage-Active Starting Points for Next-Generation Antimalarials” (ACS Infect Dis, 2020) are described below.

Out of some 69,000 compounds screened, about 8,600 (12%) showed an effect of 50% or more. The sample as a whole holds a higher share of strong results than the screen did.

The test system of the experiment is Plasmodium berghei. Kind of experiment: Screen against P. berghei liver stage (PbLuc), transformed with Luciferase, at 10uM. The format is functional, HepG2. Conditions: tested at 10 uM.
On to `CC(=O)N1CC(=O)N(c2ccccc2)CC12CCN(Cc1cccs1)C2` (centres undefined), for which the INHIBITION is reported as 6.38%.

As for `O=C(NCCCC(=O)N1Cc2ccccc2C1)NCc1nccs1`, the INHIBITION worked out at 39.7%. Consider `Cc1cnn(CCC(=O)N2CCCC(c3noc(C)n3)C2)c1` (centres undefined), for which the INHIBITION was -4.16%. Next, `NC(=O)c1c(NC(=O)CCC(=O)O)sc2c1CCc1ccccc1-2`: -13%; `Cn1c(=O)[nH]c(=O)c2c1nc1n2CC(c2ccc(Cl)cc2)O1` (centres undefined): 7.92%. Next, `CC(=O)N1CCN(c2ncnc3cc4c(cc23)OCCO4)CC1`: 36.6%; `Cc1cc(-c2cnc(NC3CC3)nc2-c2ccco2)on1`: -21.4%. As to `COCCc1noc(CNC2CCCN(c3cccnn3)C2)n1` (centres undefined), the INHIBITION was 21.8%. Next, `COc1c(F)cc(-c2cccc3c2OC(CN)C3)cc1F` (centres undefined): 27.6%; `CNc1nc(C)c(C(=O)NCC(C)(C)N2CCCCC2)s1`: -34.6%; `CCCc1nc(CN(CC)C(=O)c2ccc3c(c2)nnn3C)no1`: 52.8%.

Take `Cc1cnn(CC2CCCN2C(=O)c2c(F)cccc2Cl)c1` (centres undefined): the INHIBITION was -59.4%. Turning to `O=S(=O)(c1cccs1)N1CCCn2cnc(CN3CCCC3)c2C1`, the INHIBITION is -11.9%.

On to `CCc1nc2n(n1)CC(NCc1cnn(Cc3ccccc3)c1)CC2` (centres undefined), for which the INHIBITION was -2.19%. Next, `Cc1cc(C)n(CCC(=O)N2CCCCC2c2nccs2)n1` (centres undefined): 36.3%. Regarding `Cc1cc(C)nc(Nc2cccc(C3CCCN(S(C)(=O)=O)C3)n2)n1` (centres undefined), the INHIBITION worked out at 44.8%. Next, `N#CC1(C(=O)N2CCCN(c3nccs3)CC2)CCCCC1`: 11.45%.

With `O=S(=O)(C1CC1)N1CCO[C@H]2[C@H](Oc3cccnc3)CC[C@@H]21`, the INHIBITION came to -21.1%.

Regarding `O=C(c1csc(-c2nnc[nH]2)n1)N1CCCCC1Cn1cccn1` (centres undefined), the INHIBITION was determined as 18.2%. Next, `Cc1cc(C)nc(C2CCN(C(=O)CCn3nnc4ccccc43)C2)n1` (centres undefined): 22%; `COc1cc(C(=O)NS(=O)(=O)c2cccc(C#N)c2)cc(Cl)c1OC`: -5.25%; `Cn1cccc1C(=O)COc1ccc(S(N)(=O)=O)cc1`: -55.3%. Next, `CN1CC[C@@H]2[C@@H](CO[C@H]2CNC(=O)c2nccn2C)C1`: -17.7%; `COc1nn(C)c2c1CCCN(C(=O)COc1ccccc1)C2`: -15.7%; `CC(C)NC(=O)N1C[C@@H]2C[C@H](C(=O)NCc3ccccc3)[C@H](C1)O2`: 18.2%.

With `COCCN1CCC(CNC(=O)C2(c3ccc(F)cc3)CCC2)CC1`, the INHIBITION was 8.64%. `O=C(c1ccc(Cl)cc1)N1CCC(N2CCCCC2=O)CC1`: the INHIBITION came to 27.5%.

As for `CCCNC(=O)c1cc(C(C)C)nc(N2CCCCC2)n1`, the INHIBITION is reported as 44.9%.

For the molecule `CCc1c(C(=O)O)nnn1-c1cc(C)ccc1C`, the INHIBITION was determined as -7.83%. `COC(=O)CCc1c(C)nn(-c2nc(C)cc(=O)[nH]2)c1C`: the INHIBITION amounted to -12.6%.

Turning to `COc1ncc(C2(O)CCN(Cc3cc(F)ccc3F)CC2)c(OC)n1`, the INHIBITION turned out to be 24.8%.

Turning to `CCc1cc(NCc2ccccc2CN2CCCC2)n2ncnc2n1`, the INHIBITION is recorded as 11.1%. Next, `O=C1CN(C(=O)CCn2c(C(F)(F)F)cc3cccnc32)CCN1`: 25.6%; `Cc1ccsc1CN1C[C@@H]2COC[C@]2(COCC(=O)N(C)C)C1`: -4.32%. Next, `Cc1cc(Nc2ccc(F)cn2)cc(C2CCCN2)n1` (centres undefined): 34.9%; `Cc1nn(C)c(C)c1C1CCCN1C(=O)c1cc(C(N)=O)cs1` (centres undefined): -11.2%; `O=C(c1cc(C2CCCCN2C(=O)C2CCC2)n[nH]1)N1CCOCC1` (centres undefined): -22.6%.

For `COc1cc(C2c3c(n[nH]c3C)N=C3COC(=O)C32)cc(Br)c1O` (centres undefined), the INHIBITION was 62.3%. As to `CC(=O)N1CC(=O)N(c2cccnc2)CC12CCN(Cc1nccs1)C2` (centres undefined), the INHIBITION worked out at -3.52%. Next, `CN1CCOC(CNC(=O)CCCOc2ccccc2F)C1` (centres undefined): 52%; `O=C(c1cccc(F)c1)N1CC[C@H]2[C@H]1CCN2CC1CCOCC1`: 59%; `CCOc1ncccc1C(=O)N(C)C1CCN(c2ccccn2)CC1`: 15.6%.

On to `Cc1[nH]ncc1CCCNC(=O)Nc1ccccc1`, for which the INHIBITION is recorded as 24.6%. Next, `NC(=O)c1cccc(CCNC(=O)N2Cc3ccccc3C2)c1`: 26.5%; `CN(C)c1ccc(CNC2(c3ccc(F)cc3)CCOCC2)cc1F`: 55.6%; `COCC1CN(Cc2ccoc2)Cc2cn(C)nc21` (centres undefined): 7.24%.

Consider `Cc1ccsc1CN(CCN(C)C)C(=O)c1ccccc1C#N`, for which the INHIBITION came out at 14.6%. On to `Cc1ccc(CN[C@@H]2COC[C@H]2c2ccc(F)cc2)cc1C`, for which the INHIBITION is on record as 49%.

For `O=C(O)c1cc(C=Cc2cccc3ccccc23)ncn1`, the INHIBITION came out at 8.05%. Next, `Cn1ccn2ncc(C(=O)NCc3cccnc3N3CCCC(O)C3)c12` (centres undefined): 28.8%; `O=C(Cc1noc2ccccc12)N1CCC(Nc2cccnn2)CC1`: 43.3%.

On to `Cc1nc(C)n(CC2CN(CCC(=O)N3CCCCC3)CCO2)n1` (centres undefined), for which the INHIBITION stood at 21.5%. Next, `CC(C)N(Cc1cccnc1)C(=O)CNc1ccc(C#N)cc1`: -21%; `CC(N1CCN(C(=O)NCc2cccc(C#N)c2)CC1)C(F)(F)F` (centres undefined): 56.7%.

As to `O=C(NCCN1CCOCC1)c1cnc(Cc2ccc(F)cc2)s1`, the INHIBITION is listed as 63.7%. Next, `CC(C)c1nnc(NC(=O)CCC(=O)NCC2CCCO2)s1` (centres undefined): 52.5%. Next, `Nc1nc2c(c(N3CCCC(CN4CCCC4=O)C3)n1)CCNCC2` (centres undefined): 48.5%. Next, `CCOCC(=O)N1CCC(Oc2ccc(C(F)(F)F)cn2)CC1`: 11.8%; `Cc1nc(CN2CCCC(N(C)CCc3ccncc3)C2)no1` (centres undefined): 25.7%; `Cc1noc(C2CCC3(CCN(C(=O)c4sccc4C)CC3)O2)n1` (centres undefined): -54.7%. `CCn1ccnc1CN1CCN(CC(=O)NC2CCOCC2)CC1`: the INHIBITION turned out to be 22.5%. With `CCn1cncc1CN(Cc1ccc(OC)cc1OC)CC1CCCO1` (centres undefined), the INHIBITION is 41.2%.

For `CC(=O)Nc1ccc(CNCC(O)c2ccccc2)cc1` (centres undefined), the INHIBITION is 39.7%. Next, `Cc1cccc(CNC(=O)c2cccnc2N)c1`: 44.1%; `Cc1ccc(-c2c(C(=O)NC3CCN(C)CC3)csc2C)cc1`: 68.4%; `COCCN1CCCC(C)(c2cc(O)[nH]n2)C1` (centres undefined): -3.02%. Next, `C/C=C(\C)CN1C[C@H](c2cccc(OC)c2)[C@@H](N)C1`: -0.273%; `CCCc1nnc2sc(-c3cc(C(C)C)n[nH]3)nn12`: 35.7%. Next, `COC(=O)c1ccc(N2CCN(C(=O)c3ccc(O)nc3)C(C)C2)cc1` (centres undefined): 2.97%. `Cc1c(Br)cccc1C(=O)NCC1CCCNC1` (centres undefined): the INHIBITION worked out at 42.3%. For the molecule `Cc1cnc(N2CCC3(CC2)CN(c2ccsc2)C(=O)CO3)nc1`, the INHIBITION was 53.9%.

Consider `Cc1c(C(=O)N2CCC(c3nc(C)n4ccsc34)CC2)cnn1C`, for which the INHIBITION is 42.6%. With `Cc1nc(CN2CCCC2c2noc(C3CC3)n2)oc1C` (centres undefined), the INHIBITION is 49.35%. Next, `CCC(C(=O)NCCc1nc(C)cc(C(F)(F)F)n1)n1cccn1` (centres undefined): 57%; `CCc1c(C)sc2c1c(N)nc(=O)n2CCN1CCOCC1`: -39.7%. Next, `Cn1cccc1C(=O)N1CCCC1c1ccc(CN2CCOCC2)cn1` (centres undefined): 13.7375%; `Cc1ccc(C(=O)NC2CCN(Cc3nc(C(C)C)no3)CC2)s1`: 13.8%. `Cn1ncc(C(=O)N2CCN(C(=O)c3ccco3)CC2)c1Cl`: the INHIBITION is 36.5%. Next, `O=c1oc(-c2ccc(F)cc2)nn1CC1CCOC1` (centres undefined): 62.3%; `CCc1c(C)nc2cc(-c3nccn3C)nn2c1N1CCCC(CO)C1` (centres undefined): 10.62%.

With `COc1c(C(=O)NCC2CCCO2)nnn1Cc1ccccc1` (centres undefined), the INHIBITION is given as -14.7%. Next, `CSCc1nc(CNC(=O)c2cnn(C(C)C)c2)cs1`: 55%; `CCOCCN1CCN(CCc2ccc3c(c2)CCO3)CC1`: 67.6%; `CN1CCOC(C)(C(=O)N2CCN(C3CCCC3)CC2)C1` (centres undefined): 32.8%. Next, `Cc1ccc(C(=O)N2CCC(Oc3c(C)cccc3C)CC2)c(=O)[nH]1`: -1.25%; `COC[C@@]12CC[C@@H](N3CCOCC3)C[C@H]1CCN(c1ncccc1Cl)C2`: 13.5%; `Fc1cccc(-c2nnn3c2COC(CNc2ncccn2)C3)c1` (centres undefined): 54.4%. Next, `COc1cccc(CCC2CCCN(C(=O)c3ccccn3)C2)c1` (centres undefined): 43.7%.

With `O=C(c1ccnnc1)N1C[C@@H]2COC[C@]2(COCC2CC2)C1`, the INHIBITION is 46.2%. Next, `CCCn1nc2c(cc1=O)CN(CCCN1CCCC1=O)CC2`: 6.56%.

`CCNc1nc2cn(-c3cccc(OC)c3)c(=O)c-2c[nH]1`: the INHIBITION is on record as -76.4%. With `COC1CCN(C(=O)c2ccccc2NCc2cccnc2)CC1`, the INHIBITION came to -30%. Next, `O=C(Cc1cnc(-c2c(Cl)cccc2Cl)s1)N1CCOCC1`: 19.3%. `CN1CCOC(CN(C(=O)CC2CCCC2)c2nccs2)C1` (centres undefined): the INHIBITION came out at 55.5%.

With `CCC=C(C)C(=O)NCc1ccc(OC)nc1`, the INHIBITION amounted to -0.514%.

In the case of `c1ccc(-c2nnn3c2COC(CNCC2CC2)C3)cc1` (centres undefined), the INHIBITION was 42.7%. Next, `CC(=O)N1CCCn2nc(CNS(=O)(=O)Cc3ccccc3)cc2C1`: -3.83%. Next, `COC(=O)N1CCC(CNC(=O)C2CC2)CC1`: -10.8%. Next, `CN(C)C(=O)Cn1cc(C(=O)NCCc2ccc(Cl)cc2Cl)nn1`: -27.8%. Consider `O=C(CCOc1ccccc1Cl)N1CCN(c2cnccn2)CC1`, for which the INHIBITION was found to be -33.7%.

In the case of `Cc1cc(N2CCC(n3cc(CN4CCC[C@@H]4CO)nn3)CC2)ccn1`, the INHIBITION is recorded as 68.9%. Regarding `CN(C)c1ncc2c(O)nc(C3CCCNC3)cc2n1` (centres undefined), the INHIBITION is reported as 24.8%. Next, `CN(C)C(=O)CN1C[C@H]2CC[C@@H](C1)N(Cc1c(F)cccc1Cl)C2`: 29.8%; `c1cnnc(N2CCCC2CNCCc2cccs2)c1` (centres undefined): 91%; `N#Cc1ccc(NCc2cccnc2N2CCC(C(N)=O)CC2)cn1`: 57.3%.

Take `CCc1nnsc1C(=O)NCc1nnc2n1CCCCC2`: the INHIBITION is 41.4%. Next, `CC(C)N1CCC(C(=O)N2CCC(c3ccc(F)cc3)C2)CC1` (centres undefined): 73%. Next, `CN(C)C(=O)CN1CCCC(Cc2ccc(N3CCCC3)nn2)C1` (centres undefined): 42.4%; `CCc1ncc(C(=O)N2CCCOC(Cn3cccn3)C2)cn1` (centres undefined): 40.2%.
